Exocytosis inh – LAMP-1 surface exposure blockers, TALL-104 cells – cell-based, flow cytometry, MLPCN library, primary screen; inhibition, % at 10 µM; AID 651702, 2012; 360,000 compounds, 0.66% hits; TALL-104 LAMP-1 surface exposure; cells stimulated with thapsigargin and PMA;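 active = inhibition above about 55%, limit read from the data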
HTR2A ag – mouse Htr2a agonists via beta-arrestin recruitment, primary screen, cell-based, luminescence; 5-hydroxytryptamine receptor 2A (Mus musculus), P35363; CHO-K1 mHTR2A beta-arrestin complementation; percent of 30 µM serotonin response; activation, % at 7.6 µM; 360,000 compounds, 0.66% hits;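 active = activation above a run cutoff, the mean activation of all tested compounds plus 3 SD, cut at about 14% in these data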;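 note: 0% = plate median of compound wells and 100% = 30 µM serotonin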
ABHD5-PLIN5 inh – ABHD5-PLIN5 interaction inhibitors, primary screen, cell lysate, split luciferase complementation, luminescence. AID 602281, 2012. Perilipin-5 (Homo sapiens) + 1-acylglycerol-3-phosphate O-acyltransferase ABHD5 (Homo …. 360,000 compounds, 0.78% hits. inhibition, % at 4 µM. Split G. princeps luciferase complementation, 4 h;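 active = inhibition above the mean inhibition across every tested compound plus 3 SD, cut at about 22% in these data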;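 note: 0% = DMSO only wells and the 100% control is not disclosed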
Beta2AR agonist – beta2AR agonists driving receptor internalization, primary screen, cell-based, FAP fluorogen, flow cytometry. Beta-2 adrenergic receptor (Homo sapiens), P07550. Am2.2-beta2AR cells. response, % (concentration not given with the values). 340,000 compounds, 0.43% hits;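 active = response above a set limit, near 3 SD of response in nonfluorescent compounds, cut at about 42% in these data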
NTR1 agonist – agonists of human NTR1, primary screen, imaging, U2OS cells, beta-arrestin-GFP, high content. Neurotensin receptor type 1 (Homo sapiens), P30989. NTR1-U2OS beta-arrestin-GFP spot imaging, agonist mode. 330,000 compounds, 0.17% hits. AID 493036, 2011. activation, % at 20 µM;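 active = activation at or above 40% of the spot to cytoplasm intensity ratio, with at least 20 cells analyzed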;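 note: 0% = DMSO without peptide and 100% = 100 nM NTR1 peptide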
Target sequence (P30989 whole entry, looked up): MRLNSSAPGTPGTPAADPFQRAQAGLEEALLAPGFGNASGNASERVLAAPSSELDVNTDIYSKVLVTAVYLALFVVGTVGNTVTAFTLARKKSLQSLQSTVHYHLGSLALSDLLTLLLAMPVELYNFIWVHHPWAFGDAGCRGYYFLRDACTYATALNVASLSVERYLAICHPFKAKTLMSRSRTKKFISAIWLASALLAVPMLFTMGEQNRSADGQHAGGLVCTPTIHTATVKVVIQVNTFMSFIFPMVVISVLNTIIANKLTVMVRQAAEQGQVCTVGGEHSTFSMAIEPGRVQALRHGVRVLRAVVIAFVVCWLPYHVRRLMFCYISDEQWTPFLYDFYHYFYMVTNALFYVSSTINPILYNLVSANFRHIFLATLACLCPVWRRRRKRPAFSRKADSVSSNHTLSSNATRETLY
Exocytosis CP01 – inhibitors of lytic granule exocytosis, confirmation, TALL-104 cells, flow cytometry, Cherry Pick01; LAMP-1 externalization; stimulated with PMA plus thapsigargin; inhibition, % at 10 µM; shares compounds with Exocytosis inh; 1,500 compounds, 11% hits; in the data active = inhibition above about 60%;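 note: 0% = stimulated vehicle wells and 100% = unstimulated wells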
Starred values were filed as active, the others as inactive; . = no result given. Rows were chosen to be rich in hits. Some 2.3% of all compounds tested hit in one or more screens of this group.

SMILES | Exocytosis inh | HTR2A ag | ABHD5-PLIN5 inh | Beta2AR agonist | NTR1 agonist | Exocytosis CP01
CC1(C)CC(NC(=O)c2ccccc2NS(=O)(=O)c2ccc(Br)cc2)CC(C)(C)N1 | -3.7 | -3.1 | -4.2 | -9.9 | . | .
COc1cc(NC(=O)c2cccs2)c(OC)cc1NC(=O)CCC(=O)Nc1cccc2ncccc12 | 60.3* | -3.0 | 2.6 | -14.2 | 0.1 | -3.0
CC(C)Oc1ccc(C(=O)CCN2CCOCC2)cc1 | 58.6* | 8.8 | 3.8 | 4.9 | 0.0 | -11.2
Cc1nn(C(C)C(=O)NCCc2cccs2)c(=O)c2nn(-c3ccccc3)c(C)c12 (configuration not stated) | -1.0 | -2.7 | 4.5 | 10.7 | 2.1 | .
Cc1cc(-c2nnc(CCC(=O)N3CCN(Cc4cccnc4)CC3)o2)c(C)o1 | 1.6 | 2.6 | -4.1 | -4.5 | 0.0 | .
COc1ccc(-n2nc3c(c2NC(=O)c2cc4ccccc4o2)CS(=O)(=O)C3)cc1 | 1.6 | 0.2 | 2.9 | -2.0 | 2.3 | .
COc1ccccc1N1C(=O)CC(Sc2n[nH]c(-c3cccc(C)c3)n2)C1=O (configuration not stated) | 59.3* | 0.3 | 4.1 | 12.1 | -0.5 | 52.5
Cc1nn(-c2ccc(Cl)cc2)c(=O)c2ccccc12 | -0.3 | -2.2 | 0.2 | 0.4 | -1.1 | .
CC(C)n1nccc1N(Cc1ccc(Cl)cc1)S(=O)(=O)c1ccccc1 | 97.3* | -4.5 | 3.0 | 3.5 | 6.2 | 2.2
O=C(O)CCCC(=O)N1CCC(C(O)(c2ccccc2)c2ccccc2)CC1 | -0.7 | -6.2 | 3.3 | -0.3 | -0.2 | .
CC1CCC(NS(=O)(=O)c2ccc(Cl)nc2)CC1 (configuration not stated) | -1.1 | 3.2 | -2.3 | -8.4 | -0.5 | .
CC(=O)c1ccc(-c2cc([C@H]3[C@H]4C=CC[C@@H](C)[C@@H]4C(=O)N3Cc3ccccc3)ccc2F)cc1 | 58.1* | -13.8 | 17.4 | 3.0 | 8.0 | -14.3
CCOC(=O)c1cc(-c2csc(-c3cccc(Cl)c3)n2)on1 | 5.8 | -1.2 | 1.9 | 3.2 | 1.4 | .
CS(=O)(=O)N(Cc1ccc(C(=O)Nc2ccccc2Sc2ccccc2)cc1)c1ccccc1 | 85.1* | -0.5 | 9.4 | 7.5 | -1.2 | -1.5
c1ccc(CNc2ccc(N3CCOCC3)cc2)cc1 | 4.8 | 6.3 | 1.3 | -1.3 | 2.0 | .
COc1ccc(C2CC(=O)Oc3cc(O)cc(O)c32)cc1 (configuration not stated) | 1.3 | -1.7 | 5.2 | 3.9 | -1.8 | .
CNCCCCOc1ccccc1Cc1ccccc1 | . | . | . | . | 3.4 | .
O=C(c1ccc(CS(=O)Cc2cccc(Cl)c2)o1)N1CCN(c2ccc(F)cc2)CC1 (configuration not stated) | 0.4 | -0.8 | 9.3 | . | . | .
CCc1c(C)c(C#N)c2nc3ccccc3n2c1Nc1c(C)n(C)n(-c2ccccc2)c1=O | 63.9* | 1.8 | -5.0 | -11.0 | 0.8 | -16.0
Cc1oc(-c2ccc(Cl)cc2)nc1CS(=O)CC(=O)NCCCN1CCN(Cc2ccccc2)CC1 (configuration not stated) | 74.8* | -8.4 | -1.0 | 5.1 | 1.5 | -8.2
C#Cc1ccc([C@H]2C=C(C(=O)OCC=C)O[C@@H](OCC)[C@@H]2CCCO)cc1 | 78.1* | 5.8 | -6.7 | 12.8 | 3.5 | -14.2
CCN1CCc2c(OCc3ccccc3)cccc2C1=O | -0.5 | -1.2 | -8.9 | -5.9 | -0.4 | .
Cc1cccc(N2CCN(c3ccc(N4C(=O)CCCC4=O)cc3[N+](=O)[O-])CC2)c1C | -1.5 | -2.8 | 0.4 | 2.7 | 2.0 | .
CCOC(=O)N1CCN(CC(O)COc2ccccc2C(C)C)CC1 (configuration not stated) | 1.2 | -4.3 | -4.5 | -4.1 | 1.5 | .
COc1ccc(C(CNC(=O)Cc2ccc(-c3ccccc3)cc2)N(C)C)cc1 (configuration not stated) | 62.3* | -9.9 | 5.1 | -0.2 | 1.0 | -13.7
SMILES | Exocytosis inh | HTR2A ag | ABHD5-PLIN5 inh | Beta2AR agonist | NTR1 agonist | Exocytosis CP01
c1ccc2c(c1)ncn2-c1cncnc1 | -3.2 | 2.0 | 3.2 | . | . | .
COCCNC(=S)N/N=C/c1c2ccccc2cc2ccccc12 | 12.5 | 2.6 | -6.0 | 5.1 | 7.9 | .
Cc1cc2c(cc1C)CSC(c1c(O)ccc3ccccc13)SC2 | 75.9* | 5.4 | -4.7 | 17.9 | 28.7 | 10.8
CCC(C)[C@H](NC(=O)Nc1ccccc1F)C(=O)OC (some centres not stated) | 82.9* | 0.2 | -7.2 | 1.6 | 0.0 | -12.9
Cc1onc(-c2ccccc2)c1C(=O)OCCOc1ccccc1F | 80.4* | -4.1 | 5.5 | -4.5 | 2.5 | -9.7
CCOCCCNC(=S)N1CCCN(c2nc3c(C)c(C)ccc3cc2C#N)CC1 | 90.6* | -7.9 | -5.7 | -4.4 | 20.3 | 78.9*
CC(C)n1nccc1N(Cc1ccc(Br)cc1)S(=O)(=O)c1ccccc1 | 90.3* | -11.7 | 2.5 | 4.2 | 3.6 | 10.9
COc1ccc(C(C)=O)cc1CN(c1ccccc1OC)S(=O)(=O)c1cccs1 | 91.9* | -2.3 | 0.3 | -20.1 | 0.4 | -5.7
O=C(CCN1CCN(c2ccccc2)CC1)c1ccc(Br)cc1 | 56.1* | -1.2 | -5.8 | -1.4 | -1.4 | 11.8
COc1ccc(Cn2nc(C)n(N(C)c3ncc(C(F)(F)F)cc3Cl)c2=O)cc1 | 1.9 | -1.9 | 3.7 | -9.1 | 0.9 | .
O=[N+]([O-])c1ccc(CS(=O)c2ccccc2)cc1 (configuration not stated) | 10.7 | -1.3 | -12.3 | -5.8 | . | .
O=C1ON=C(c2ccccc2)/C1=C/c1ccc(O)c(O)c1 | -16.6 | 6.9 | -5.2 | 25.9 | 27.7 | .
CC(C)Nc1nc(NCCOc2ccccc2Cl)c2sc(-c3ccccc3)cc2n1 | 58.1* | -4.3 | 4.9 | . | . | 36.8
CN(CCOc1ccccc1)CC(=O)Nc1ccc([N+](=O)[O-])cc1Cl | 72.9* | -4.3 | 3.5 | -1.7 | 3.8 | 0.1
C[C@@H]1C=CC(=O)O[C@@H]1c1ccc(C(F)(F)F)cc1 | . | . | . | . | -0.8 | .
CCCCCOc1ccc(C(=O)CCN2CCOCC2)cc1 | 7.2 | -2.2 | 9.5 | -1.1 | 1.2 | .
Cc1c(CCC(=O)O)c(=O)oc2c(C)c(OCc3cc4c(cc3Cl)OCO4)ccc12 | -1.7 | -1.2 | -4.5 | 5.4 | 0.2 | .
Cc1ccc2nc3c(c(Nc4ccc(O)cc4)c2c1)CCC3 | 60.7* | -8.6 | 0.3 | 6.3 | 3.1 | -10.6
O=C(Nc1ccc2nc(-c3cccs3)c(-c3cccs3)nc2c1)NC1CC1 | 98.9* | -0.9 | -4.3 | 26.4 | 15.3 | 102.8*
CCOc1ccc(N=Nc2ccc(O)c3ncccc23)cc1 | 1.3 | 6.1 | 3.2 | 22.7 | 1.1 | .

Assay outcomes (PubChem BioAssay)
